# According to PubChem BioAssay AID1159580 (chemical genetic matrix, 2015):
# Several values for one entry are separate records, joined by “and”; a condition that tells them apart may be missing. Identical values can stand only once. The whole screen tested about 5,500 compounds, of which about 2,000 (36%) were called active. Inconclusive results (about 18%) are left out. Rule as the data show it: active = normalized growth mostly below about 0.91 (no sharp cut-off); inconclusive = no clear call, values can overlap the other calls; inactive = mostly above about 0.92. This is one part of the list.
# Experiment: chemical genetic growth profiling, strain panel (AID 1159580);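 also: tested at 20 µM; growth read once vehicle control cultures reached saturation at 30 °C; 1 = growth at the plate median or of vehicle wells; lower values mean less growth of the strain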
# Settings: S. cerevisiae deletion strains, growth OD
compound,measurement,setting,value
Cc1cccc(Nc2ccccc2C(=O)O)c1C,normalized growth,"locus YAL013W, strain DEP1, stronger effect = lower value",0.89 (active)
same,normalized growth,"locus YAL021C, strain ccr4, stronger effect = lower value",0.934 (inactive)
same,normalized growth,"locus YAL026C, strain drs2, stronger effect = lower value",0.929 (inactive)
same,normalized growth,"locus YAL030W, strain snc1, stronger effect = lower value",0.913 (active)
same,normalized growth,"locus YBL061C, strain skt5, stronger effect = lower value",0.924 (inactive)
same,normalized growth,"locus YBR009C, strain hhf1, stronger effect = lower value",0.951 (inactive)
same,normalized growth,"locus YBR021W, strain FUR4, stronger effect = lower value",0.853 (inactive)
same,normalized growth,"locus YBR023C, strain chs3, stronger effect = lower value",0.919 (inactive)
same,normalized growth,"locus YBR171W, strain sec66, stronger effect = lower value",0.843 (active)
same,normalized growth,"locus YBR229C, strain ROT2, stronger effect = lower value",0.912 (active)
same,normalized growth,"locus YBR231C, strain swc5, stronger effect = lower value",0.915 (inactive)
same,normalized growth,"locus YBR279W, strain paf1, stronger effect = lower value",0.921 (active)
same,normalized growth,"locus YCL011C, strain gbp2, stronger effect = lower value",0.922 (inactive)
same,normalized growth,"locus YCL016C, strain dcc1, stronger effect = lower value",0.913 (active)
same,normalized growth,"locus YCL029C, strain bik1, stronger effect = lower value",0.907 (active)
same,normalized growth,"locus YCL061C, strain MRC1, stronger effect = lower value",0.894 (active)
same,normalized growth,"locus YCL069W, strain vba3, stronger effect = lower value",0.912 (active)
same,normalized growth,"locus YCR088W, strain abp1, stronger effect = lower value",0.895 (active)
same,normalized growth,"locus YDL005C, strain med2, stronger effect = lower value",0.946 (inactive)
same,normalized growth,"locus YDL035C, strain GPR1, stronger effect = lower value",0.921 (inactive)
same,normalized growth,"locus YDL040C, strain nat1, stronger effect = lower value",0.92 (active)
same,normalized growth,"locus YDL074C, strain BRE1, stronger effect = lower value",0.898 (inactive)
same,normalized growth,"locus YDL101C, strain DUN1, stronger effect = lower value",0.994 (inactive)
same,normalized growth,"locus YDL134C, strain PPH21, stronger effect = lower value",0.904 (inactive)
same,normalized growth,"locus YDL185W, strain tfp1, stronger effect = lower value",0.984 (inactive)
same,normalized growth,"locus YDL192W, strain arf1, stronger effect = lower value",0.834 (active)
same,normalized growth,"locus YDR001C, strain nth1, stronger effect = lower value",0.893 (active)
same,normalized growth,"locus YDR069C, strain doa4, stronger effect = lower value",0.988 (inactive)
same,normalized growth,"locus YDR101C, strain arx1, stronger effect = lower value",0.885 (active)
same,normalized growth,"locus YDR137W, strain rgp1, stronger effect = lower value",0.739 (active)
same,normalized growth,"locus YDR150W, strain NUM1, stronger effect = lower value",0.894 (active)
same,normalized growth,"locus YDR159W, strain sac3, stronger effect = lower value",0.898 (inactive)
same,normalized growth,"locus YDR162C, strain NBP2, stronger effect = lower value",0.806 (active)
same,normalized growth,"locus YDR195W, strain ref2",1.08 (inactive)
same,normalized growth,"locus YDR297W, strain sur2, stronger effect = lower value",0.912 (active)
same,normalized growth,"locus YDR318W, strain mcm21, stronger effect = lower value",0.882 (active)
same,normalized growth,"locus YDR334W, strain swr1, stronger effect = lower value",0.908 (inactive)
same,normalized growth,"locus YDR335W, strain msn5, stronger effect = lower value",0.923 (inactive)
same,normalized growth,"locus YDR388W, stronger effect = lower value",0.869 (active)
same,normalized growth,"locus YDR392W, strain spt3, stronger effect = lower value",0.593 (active)
same,normalized growth,"locus YDR502C, strain sam2, stronger effect = lower value",0.864 (active)
same,normalized growth,"locus YEL003W, strain gim4, stronger effect = lower value",0.937 (inactive)
same,normalized growth,"locus YEL037C, strain rad23, stronger effect = lower value",0.909 (active)
same,normalized growth,"locus YEL061C, strain CIN8 (second series), stronger effect = lower value",0.887 (active)
same,normalized growth,"locus YEL061C, strain CIN8, stronger effect = lower value",0.904 (active)
same,normalized growth,"locus YER015W, strain faa2, stronger effect = lower value",0.936 (inactive)
same,normalized growth,"locus YER016W, strain bim1, stronger effect = lower value",0.918 (active)
same,normalized growth,"locus YER110C, stronger effect = lower value",0.859 (active)
same,normalized growth,"locus YER111C, strain swi4, stronger effect = lower value",0.907 (active)
same,normalized growth,"locus YER155C, strain BEM2 (second series), stronger effect = lower value",0.904 (inactive)
same,normalized growth,"locus YER155C, strain BEM2, stronger effect = lower value",0.868 (active)
same,normalized growth,"locus YER167W, strain BCK2, stronger effect = lower value",0.867 (active)
same,normalized growth,"locus YFR010W, strain ubp6, stronger effect = lower value",0.986 (inactive)
same,normalized growth,"locus YGL078C, strain dbp3, stronger effect = lower value",0.959 (inactive)
same,normalized growth,"locus YGL086W, strain mad1, stronger effect = lower value",0.884 (active)
same,normalized growth,"locus YGL167C, strain pmr1, stronger effect = lower value",0.851 (active)
same,normalized growth,"locus YGL173C, strain kem1, stronger effect = lower value",0.911 (inactive)
same,normalized growth,"locus YGL227W, strain vid30, stronger effect = lower value",0.917 (inactive)
same,normalized growth,"locus YGL240W, strain doc1, stronger effect = lower value",0.967 (inactive)
same,normalized growth,"locus YGL248W, strain PDE1, stronger effect = lower value",0.936 (inactive)
same,normalized growth,"locus YGL253W, strain hxk2, stronger effect = lower value",0.897 (active)
same,normalized growth,"locus YGR078C, strain PAC10, stronger effect = lower value",0.897 (inactive)
same,normalized growth,"locus YGR135W, strain pre9, stronger effect = lower value",0.858 (active)
same,normalized growth,"locus YGR229C, strain SMI1, stronger effect = lower value",0.729 (active)
same,normalized growth,"locus YGR252W, strain gcn5, stronger effect = lower value",0.854 (inactive)
same,normalized growth,"locus YHR013C, strain ard1, stronger effect = lower value",0.967 (inactive)
same,normalized growth,"locus YHR027C, strain rpn1, stronger effect = lower value",0.906 (active)
same,normalized growth,"locus YHR030C, strain SLT2, stronger effect = lower value",0.907 (active) and 0.891 (inactive)
same,normalized growth,"locus YHR079C, strain IRE1 (second series), stronger effect = lower value",0.887 (active)
same,normalized growth,"locus YHR079C, strain IRE1, stronger effect = lower value",0.883 (inactive)
same,normalized growth,"locus YHR094C, strain hxt1, stronger effect = lower value",0.872 (active)
same,normalized growth,"locus YHR129C, strain ARP1, stronger effect = lower value",0.911 (active)
same,normalized growth,"locus YHR142W, strain chs7, stronger effect = lower value",0.887 (inactive)
same,normalized growth,"locus YHR200W, strain rpn10, stronger effect = lower value",0.872 (active)
same,normalized growth,"locus YIL066C, strain RNR3, stronger effect = lower value",0.915 (inactive)
same,normalized growth,"locus YIL073C, strain SPO22, stronger effect = lower value",0.905 (inactive)
same,normalized growth,"locus YIL125W, strain kgd1, stronger effect = lower value",0.985 (inactive)
same,normalized growth,"locus YIR030C, strain dcg1, stronger effect = lower value",0.863 (active)
same,normalized growth,"locus YJL092W, strain hpr5, stronger effect = lower value",0.908 (active)
same,normalized growth,"locus YJL095W, strain BCK1 (second series), stronger effect = lower value",0.918 (active)
same,normalized growth,"locus YJL095W, strain BCK1, stronger effect = lower value",0.8 (inactive) and 0.923 (inactive)
same,normalized growth,"locus YJL115W, strain asf1, stronger effect = lower value",0.908 (inactive)
same,normalized growth,"locus YJL129C, strain trk1, stronger effect = lower value",0.697 (active)
same,normalized growth,"locus YJL134W, strain LCB3, stronger effect = lower value",0.894 (active)
same,normalized growth,"locus YJL154C, strain vps35, stronger effect = lower value",0.904 (active)
same,normalized growth,"locus YJL164C, strain tpk1, stronger effect = lower value",0.948 (inactive)
same,normalized growth,"locus YJL166W, strain qcr8, stronger effect = lower value",0.929 (inactive)
same,normalized growth,"locus YJL168C, strain set2, stronger effect = lower value",0.868 (active)
same,normalized growth,"locus YJL187C, strain SWE1 (second series), stronger effect = lower value",0.932 (inactive)
same,normalized growth,"locus YJL187C, strain SWE1, stronger effect = lower value",0.922 (active)
same,normalized growth,"locus YJR043C, strain POL32, stronger effect = lower value",0.942 (inactive)
same,normalized growth,"locus YJR066W, strain TOR1, stronger effect = lower value",0.81 (active)
